The results in this text go back to PubChem BioAssay (NCI).

Each structure is given as a SMILES string. The panel holds about 83,000 compounds, 20% with a hit somewhere; the sample as a whole holds those more often.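 Results are percent growth after 48 hours of single-concentration exposure. 100 means growth as in untreated cells, lower positive values show inhibition; negative values down to -100 show cell death.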 The source made the active and inactive calls.

The test system of the assay is SNB-75 CNS. The experiment in a line: NCI-60 one-dose screen, 48 h (100 = growth as untreated, 0 = no growth, -100 = all killed). The note with it: 10 µM unless noted. On the procedure: Growth inhibition of the SNB-75 human tumor cell line is measured as a screen for anti-cancer activity. Cells are grown in 96 well plates and exposed to the test compound for 48 hours. Compounds are tested at a single concentration, which is 10^-5 M for most compounds. The reported endpoint is percent growth (GI% or GIPRCNT), where numbers from 0 - 100% represent growth inhibition, and numbers from -100% - 0 represent cell death. For example, a value of 40 represents 60% growth inhibition. A value of 0 means no net growth occurred over the course of the experiment. A value of -40 indicates 40% of cells at the beginning of the experiment died by the end of the experiment. A value of -100 means all cells are dead at the end of the experiment.
NCI-60 Human Tumor Cell Lines Screen was performed using the standard one-dose NCI protocol, which is described in more detail at https://dtp.cancer.gov/discovery_development/nci-60/default.htm.
Compounds with GIPRCNT values below 10 were considered active. Activity score was based on GIPRCNT using the following formula: […]
Score is 0 for GIPRCNT values of 100 or above, 50 for GIPRCNT values of 0, and 100 for GIPRCNT values of -100.
For `COc1cc(/C=C/C(=O)c2ccc(Oc3ncnc4ccccc34)cc2)cc(OC)c1OC`, the growth was 69.5% (inactive).

Regarding `CN[C@@H](CCCNC(N)=NC/C=C(/C)CCC=C(C)C)C(=O)N(C)[C@@H](CCCNC(N)=NCC=C(C)C)C(=O)N[C@H](C)[C@H](OS(=O)(=O)O)c1ccc(OS(=O)(=O)O)c(COS(=O)(=O)O)c1`, the growth is 98.6% (inactive). In the case of `Nc1nc(-c2cc3c(cc2Cl)NC(=O)/C3=C/c2ccccc2)cs1` it was 64.8% (inactive).

In the case of `C=CC(C)(O)CCC1C(=C)CCC2C(C)(C)CCCC12C` (stereo not given), the growth was 91.3% (inactive). In the case of `O=C(Nc1ccc(-n2cc(-c3ccncc3)c(-c3ccc(O)c(Cl)c3)n2)cc1)c1ccc(Cl)c(C(F)(F)F)c1`, the growth was 59.7% (inactive). The result for `CCCc1nn2c(CCC(=O)c3nc4ccc([N+](=O)[O-])cc4[nH]3)nnc2s1` reads 97.2% (inactive); that for `Cc1[nH]n(C(=O)c2ccncc2)c(=O)c1N=Nc1ccc(S(=O)(=O)Nc2ccncn2)cc1`, 93.9% (inactive).

Regarding `O=C(Cn1c2ccccc2c2ccncc21)N/N=C/c1cc(O)c(O)c(O)c1`, the growth was 115% (inactive). Take `C[C@@H]1CC2C3C[C@H](F)C4=CC(=O)C=C[C@]4(C)[C@@]3(F)[C@@H](O)C[C@]2(C)[C@@]1(O)C(=O)CO` (stereo not given in full): the growth was 132% (inactive). For the molecule `O=C(NCCNc1nccc(-c2c(-c3cccc(O)c3)nc3sccn23)n1)c1ccccc1O`, the growth is 40.6% (inactive). The result for `COc1cccc(C2CC(c3cc(OC)c(OC)c(OC)c3)=NN2)c1` (stereo not given) reads 74.4% (inactive); that for `O=C(NCCNc1nccc(-c2c(-c3cccc(O)c3)nc3sccn23)n1)Nc1cc(C(F)(F)F)cc(C(F)(F)F)c1`, 66.1% (inactive); that for `COc1ccc(-c2nn(-c3ccc(NC(=O)c4cc(Cl)cc(Cl)c4)cc3)cc2-c2ccncc2)cc1Cl`, 72.4% (inactive). For the molecule `c1ccc(CNCCN(CCNCc2ccccn2)Cc2ccc3ccccc3c2)nc1`, the growth is 21.2% (inactive). Regarding `COc1ccc(C2=NN(C(=O)COc3ccc(Cl)cc3)C(O)(c3cc(F)c(Cl)cc3Cl)C2)cc1OC` (stereo not given), the growth was 3.94% (active). On to `CCn1c(SC)nnc1-c1cc2c([nH]c3ccccc32)c(-c2cccc(O)c2)n1`, for which the growth was -23.1% (active). Take `COC1=C(OC)C(=O)C=CC1=O`: the growth was 110% (inactive). `COc1ccc(-c2nnc(SCC(=O)Nc3ccc(C(=O)/C=C/c4ccc(Cl)cc4)cc3)o2)cc1OC`: the growth was 71.4% (inactive). For the molecule `CC(CN(C)C)CN1c2ccccc2CCc2ccccc21` (stereo not given), the growth was 66.9% (inactive). Turning to `O=C(NCCNc1nccc(-c2c(-c3cccc(O)c3)nc3sccn23)n1)Nc1cccc(C(F)(F)F)c1`, the growth was 66.2% (inactive).

As to `OCc1cnccc1NC12CC3CC(CC(C3)C1)C2`, the growth is 105% (inactive). The result for `O=C(CNc1cccnc1)Nc1ccc(C(=O)/C=C/c2ccc(Cl)cc2)cc1` reads 87.8% (inactive); that for `O=C(/C=C/c1ccco1)c1cccc(Nc2nc(Nc3ccccc3)nc(Nc3ccccc3)n2)c1`, 60.2% (inactive).

Take `CCOC(=O)CSc1nnc(-c2cc3c([nH]c4ccccc43)c(-c3cccc(O)c3)n2)n1-c1ccc(C)cc1`: the growth is 63.3% (inactive). In the case of `COc1cc(Cn2cc3c(c2)-c2onc(CO)c2CC3)cc(OC)c1OC` it was 82% (inactive). Turning to `CCNc1ncnc2n[nH]nc12`, the growth was 94.8% (inactive).

Regarding `O=S1(=O)N(CCNc2nccc(-c3c(-c4cccc(O)c4)nc4sccn34)n2)CCN1Cc1ccccc1`, the growth was 70.4% (inactive). The result for `CC(=O)Oc1ccc(C(OC(C)=O)OC(C)=O)cc1` reads 106% (inactive). As to `O=C(COc1ccc(Cl)cc1Cl)N1N=C(c2ccc(Cl)cc2Cl)CC1(O)c1cc(F)c(Cl)cc1Cl` (stereo not given), the growth is 108% (inactive). The result for `COc1ccccc1N1CCN(CCCOc2ccc(OCCCN3CCN(c4ccccc4OC)CC3)c(C(=O)c3cc(OC)c(OC)c(OC)c3)c2)CC1` reads 120% (inactive); that for `CCCCN(CCCC)c1ccc(C(=N)c2ccc(N(C)C)cc2)cc1`, -46.6% (active).

Consider `CC(C)(C)NC(C1=CC(C)(C)c2ccccc2C1=O)c1ccccc1` (stereo not given), for which the growth was 16.3% (inactive). Consider `COc1cc2c(cc1OC)-c1c(oc3c4c(ccc3c1=O)OC(C)(C)C=C4)CO2`, for which the growth was 75.8% (inactive).

For the molecule `O=C(Nc1ccc(-n2cc(-c3ccncc3)c(-c3ccc(O)c(Cl)c3)n2)cc1)c1ccc(Cl)c(Cl)c1`, the growth is 70% (inactive). `CCn1cc(/C=C2\Oc3cc(OCC#N)ccc3C2=O)c2cc(OC)ccc21`: the growth was 19.1% (inactive).

Regarding `Oc1ccc(O)c(-[n+]2ccccc2)c1`, the growth is 104% (inactive). As to `O=C(O)c1ccccc1C(=O)c1ccc(I)cc1`, the growth is 98.1% (inactive).

Regarding `Nc1nc(-c2cc3c(cc2Cl)NC(=O)/C3=C/c2ccc(Cl)cc2)cs1`, the growth is 49.1% (inactive). In the case of `CCOc1ccc(NC2=C(Cl)C(=O)c3ccccc3C2=O)cc1` it was 81.3% (inactive). As to `Cc1ccc[n+](CC(=O)c2cccc3ccccc23)c1`, the growth is 96.2% (inactive).
